sEH inh – soluble epoxide hydrolase (human) inhibition. P34913. recombinant human sEH enzymatic activity assay. inhibition, % at 2 µM. 91,000 tested, 0.34% active; in the data active = inhibition above about 80%
CYP2C19 inh – blocks human cytochrome P450 2C19 | 96,000 tested, 21% active | inhibition, % at 5 µM | AID 778 | CYP2C19 Supersomes, luciferin-H EGE luminescence, 30 min | P33261;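 active = CYP2C19 inhibition above a set limit at 5 µM in the primary screen, cut at about 50% in these data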;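 also: plate controls were negative control wells for no effect and 2.5 mM tranylcypromine positive control for full effect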
Target sequence (P33261 whole entry, looked up): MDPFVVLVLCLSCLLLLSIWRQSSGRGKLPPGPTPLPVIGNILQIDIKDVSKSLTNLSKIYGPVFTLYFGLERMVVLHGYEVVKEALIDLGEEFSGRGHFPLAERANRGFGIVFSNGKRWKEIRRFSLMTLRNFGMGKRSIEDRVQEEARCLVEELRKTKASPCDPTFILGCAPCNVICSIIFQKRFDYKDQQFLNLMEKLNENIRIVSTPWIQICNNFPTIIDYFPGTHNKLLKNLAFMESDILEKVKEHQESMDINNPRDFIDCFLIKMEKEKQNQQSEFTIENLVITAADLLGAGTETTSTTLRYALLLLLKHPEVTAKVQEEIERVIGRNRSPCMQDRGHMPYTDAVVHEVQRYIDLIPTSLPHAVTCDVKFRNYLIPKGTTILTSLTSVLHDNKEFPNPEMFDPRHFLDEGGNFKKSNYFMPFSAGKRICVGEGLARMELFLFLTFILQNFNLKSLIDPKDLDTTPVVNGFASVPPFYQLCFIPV
sEH activator – activators of human soluble epoxide hydrolase. purified human sEH enzymatic activity, activator screen. activation, % at 2 µM. 91,000 tested, 0.04% active. P34913; in the data active = activation above about 37%
CYP2C9 inhib – blocks human cytochrome P450 2C9; P11712; CYP2C9 Supersomes, luciferin-H conversion, luminescence; inhibition, % at 5 µM; 96,000 tested, 20% active; AID 777;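 active = blocking of liver enzyme CYP2C9 beyond about 50% at 5 µM, limit read from the data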
CYP2C9 act – increases human cytochrome P450 2C9 activity | 96,000 tested, 1.4% active | activation factor at 5 µM | P11712 | recombinant CYP2C9, luciferin-H conversion, luminescence; hits give high values; factor 1 = untreated enzyme, 0 = blocked;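 active = activation factor of 2 or more for CYP2C9 at a 5 µM dose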;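 also: 0 = sulfaphenazole-blocked wells and 1 = vehicle-only wells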
CYP2C19 act – increases human CYP2C19 enzyme activity; P33261; AID 1025; recombinant CYP2C19, luciferin-H EGE luminescence; hits give high values; 0 = fully inhibited enzyme, 1 = untreated enzyme; activation factor at 5 µM; 96,000 tested, under 10 active;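 active = activation factor of at least 2 at 5 µM in the primary screen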;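 also: 0 = wells with 2.5 mM tranylcypromine and 1 = vehicle-only wells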
* marks the source's active call; other numbers are inactive results; x = not tested or not shown. A selection: hits, their analogues and other compounds. The true share with any hit is near 27%.

SMILES	sEH inh	CYP2C19 inh	sEH activator	CYP2C9 inhib	CYP2C9 act	CYP2C19 act
CCS(=O)(=O)c1nc(NC(C)=O)n[nH]1	-2	-8	1	-9	1.1	1.1
S=C(Nc1cccc2ccccc12)NN1CCOCC1	1	75*	-2	81*	0.2	0.2
O=C(CCCC(=O)N(CC(=O)NC1CCCCC1)Cc1ccco1)Nc1ccccn1	x	6	x	10	0.9	0.9
CC(C)NC(=O)COC(=O)c1ccccc1Oc1ccccc1	-14	87*	16	72*	0.3	0.1
CC1=CC(C)C2C(=O)N(CCCN(C)C)C(=O)C2C1 (stereo unspecified)	-8	-3	8	-9	1.1	1
COc1ccc(N=c2oc3c(OC)cccc3cc2C(=O)NCc2ccco2)cc1OC	x	50*	x	72*	0.3	0.5
COc1ccc2cc(Br)ccc2c1CC(=O)NC1CC(C)(C)NC(C)(C)C1	-4	17	5	13	0.9	0.8
Cc1cc(NC(=O)Cn2nc3c(cc2=O)CCCC3)ccc1Br	24	88*	-24	39	0.6	0.1
O=C(CSc1nc2ccc(Cl)cc2[nH]1)NCc1ccco1	8	47	-2	51*	0.5	0.5
CCn1c(-c2ccc(OC)c(OC)c2)n[nH]c1=S	7	4	-4	8	0.9	1
CC1CN(C2CCN(C(=O)c3ccccc3)CC2)CC(C)O1 (stereo unspecified)	x	-6	x	-8	1.1	1.1
Cc1ccc2c(c1)c1c3n2CCCNC3CCC1 (stereo unspecified)	0	-11	1	-4	1	1.1
O=C(c1cccc(S(=O)(=O)N2CCCCC2)c1)N1CCCCC1	12	22	-9	0	1	0.8
O=S1(=O)C=C(SCc2ccccc2)Nc2ccccc21	-4	68*	2	63*	0.4	0.3
O=C(CSc1ncc(C(F)(F)F)cc1Cl)N1CCN(S(=O)(=O)c2ccc(Cl)cc2)CC1	-24	79*	23	-57	1.6	0.2
CC(C)OC(=O)C1C2C=CC3(CN(C(C)c4ccc(Br)cc4)C(=O)C13)O2 (stereo unspecified)	x	83*	x	30	0.7	0.2
O=C(CSc1nnnn1-c1ccccc1)CSc1nnnn1-c1ccccc1	x	98*	x	72*	0.3	0
Cc1cccc2cc(C#N)c(N3CCN(C)CC3)nc12	-4	17	3	9	0.9	0.8
O=C(CSc1nnnn1-c1ccccc1)NCc1cccs1	10	83*	-11	7	0.9	0.2
COc1ccccc1N1CCN(Cc2nc3ccsc3c(=O)[nH]2)CC1	5	10	-1	11	0.9	0.9
O=C(NCc1ccccn1)C1CCN(S(=O)(=O)c2cnc[nH]2)CC1	x	-13	x	-6	1.1	1.1
Cc1cccc(N2CCN(C(=O)c3cn(C)c(=O)c4c3c3ccccc3n4C)CC2)c1C	-6	8	7	70*	0.3	0.9
CCn1cc(C(=O)O)c(=O)c2cnc(N3CCN(C(=O)Nc4cccc5ccccc45)CC3)nc21	x	4	x	0	1	1
CCN(c1ccccc1)S(=O)(=O)c1ccc(F)cc1C	5	67*	-7	10	0.9	0.3
Cc1cnn(C(=S)NCCc2ccccc2)c1	-9	84*	13	29	0.7	0.2
SMILES	sEH inh	CYP2C19 inh	sEH activator	CYP2C9 inhib	CYP2C9 act	CYP2C19 act
OC1C=CSc2nc3ccccc3n21 (stereo unspecified)	2	-12	-3	-42	1.4	1.1
Cn1cnnc1SCCn1c(N2CCCCC2)nc2c1c(=O)[nH]c(=O)n2C	-4	8	4	7	0.9	0.9
Cc1c(Nc2cc(N3CCCCCC3)c3nonc3c2[N+](=O)[O-])c(=O)n(-c2ccccc2)n1C	-15	30	14	40	0.6	0.7
Cc1ccc(/C=c2/sc3n(c2=O)CCCN=3)o1	-2	x	8	x	x	x
O=C1c2ccccc2C(=O)N1CCSc1nncs1	x	10	x	8	0.9	0.9
Cc1cc(C)n(-c2nc3ccccc3nc2N2CCN(S(=O)(=O)c3ccc(F)c(C)c3)CC2)n1	x	7	x	50*	0.5	0.9
COC(=O)C1=C(C)OC(N)=C(C#N)C1c1ccc(OC)c(CSc2ccccn2)c1 (stereo unspecified)	-17	79*	13	89*	0.1	0.2
CCn1nnnc1SCC(=O)Nc1sc(C)c(C)c1C#N	0	19	2	79*	0.2	0.8
C/C(NC1CCCCC1)=C(/C#N)C(=O)NCCN1CCOCC1	2	7	0	8	0.9	0.9
Cc1cc(Nc2nc3ccccc3nc2Cl)n(-c2ccc([N+](=O)[O-])cc2)n1	-7	44	9	23	0.8	0.6
COC(=O)C1=C(C)NC2=C(C(=O)CC(C)(C)C2)C1c1cn(Cc2ccc(Br)cc2)nc1-c1ccccc1 (stereo unspecified)	1	35	2	71*	0.3	0.7
Cc1cccc(-n2c(SCCC(=O)O)nnc2-c2cccs2)c1C	x	6	x	-19	1.2	0.9
COc1ccc(N2CCN(CC(=O)Nc3nc4c(s3)CC(C)CC4)CC2)cc1 (stereo unspecified)	x	43	x	57*	0.4	0.6
OC12CCCCC1C(c1ccc3c(c1)OCO3)N(Cc1ccc(F)cc1)CC2 (stereo unspecified)	15	72*	-17	45	0.5	0.3
Cn1c(=O)[nH]c(=O)c2c1nc(Br)n2CC(O)c1ccccc1 (stereo unspecified)	-15	10	15	-1	1	0.9
O=C(CSc1nc2ccccc2s1)CSc1nc2ccccc2s1	-14	-1	12	32	0.7	1
Cc1cccc(CN2CCC(CNC(=O)C3CCCN(S(=O)(=O)c4cnc[nH]4)C3)CC2)c1 (stereo unspecified)	x	-6	x	-1	1	1.1
Nc1cc(N)nc(SCc2cc(=O)oc3cc4c(cc23)CCC4)n1	7	50*	-6	-27	1.3	0.5
CC(=O)N(C(C)=O)C1=C(C#N)C2(CCCCC2)Cc2ccccc21	-5	21	8	24	0.8	0.8
O=C1CC(N2CCCc3ccccc32)C(=O)N1c1ccccc1Cl (stereo unspecified)	3	x	-4	x	x	x
C=CCc1ccc(OCc2ccc(C(=O)OC)o2)c(OC)c1	7	44	-4	68*	0.3	0.6
COC(=O)c1ccc(C)c(NC(=O)CN(c2cc(OC)ccc2OC)S(C)(=O)=O)c1	9	56*	-9	29	0.7	0.4
O=S(=O)(c1ccccc1)N1N=C(c2cccs2)CC1c1ccc(F)cc1 (stereo unspecified)	14	-12	-12	-12	1.1	1.1
CCOc1ccc(NC(=O)Nc2cccs2)cc1	22	36	-21	30	0.7	0.6
COC(=O)CSc1nc2c(c(=O)[nH]c(=O)n2C)n1CCC(C)C	9	x	-7	x	x	x

Assay outcomes deposited in PubChem by several laboratories.
